High-throughput results (PubChem BioAssay)
A selection: hits, their analogues and other compounds. The true share with any hit is near 19%.
TDP1 cell CPT: growth inhibition of DT40 Tdp1-/-;hTDP1 cells with camptothecin (screen for TDP1 inhibitors) | Potency, µM (doses to about 46.2 µM), for the others: at the top dose activity change, negative = growth inhibition, usual class: inhibitors | 12% of 420,000 active | AID 686979 | chicken DT40 Tdp1-/-;hTDP1 cells + 20 nM CPT, ATP luminescence, 48 h; note: potency is the fitted concentration of half-maximal effect; % is set by controls: 0 for no effect and ±100 for the full control effect; nearly all actives have a fitted effect of over 55% in size
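Chicken DT40 Tdp1-/- cells complemented with human TDP1, 400 cells/well, exposed to compounds plus 20 nM camptothecin for at least 48 h at 37 C; viability read as ATP content by CellTiter-Glo luminescence.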
DT40 TDP1 no CPT: qHTS for Inhibitors of human tyrosyl-DNA phosphodiesterase 1 (TDP1): qHTS in cells in absence of CPT. Potency, µM (doses to about 46.2 µM), for inactives: at the highest dose activity change, negative = growth inhibition, usual class: inhibitors. 15% of 420,000 active. DT40 Tdp1-/- hTDP1 cells, no CPT, ATP luminescence, 48 h; note: potency is the fitted concentration of half-maximal effect; % is set by controls: 0 for no effect and ±100 for the full control effect; nearly all actives have a fitted effect of over 55% in size
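Chicken DT40 Tdp1-/- cells complemented with human TDP1, screened without camptothecin (DMSO vehicle only), 400 cells/well. Compounds pin-transferred, cells incubated at 37 °C for at least 48 hr. Growth read as ATP-dependent luminescence (CellTiter-Glo, 30 min at RT).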
IL-1B inflam inh: blocks inflammasome-driven IL-1 beta release | THP-1 LPS/ATP IL-1B secretion, AlphaLISA, 16 h; stronger effect = lower value | activity change, % at 57.5 µM | 4.7% of 360,000 active | AID 743279; in the data active = activity change below about -50%; inconclusive = mostly about -30% to -49%; note: % is set by controls: 0 for no effect and ±100 for the full control effect
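Secreted IL-1B measured by AlphaLISA bead assay after 16 h compound exposure of THP-1 cells; compounds (final up to 57.5 uM) added 1 h before LPS (250 ng/mL) and ATP (1.25 mM) stimulation; lower signal means less secretion.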
S-ASM inh: blocks human secretory acid sphingomyelinase | Potency, µM (highest dose often 57.5 µM), inactives show top-dose activity change, negative = inhibition, most hits filed as inhibitors | AID 504937 | P17405 | placental ASM, HMU-PC fluorogenic substrate, 60 min | 0.006% of 340,000 active; note: potency is the fitted concentration of half-maximal effect
Target sequence (P17405 47-631 limits assumed): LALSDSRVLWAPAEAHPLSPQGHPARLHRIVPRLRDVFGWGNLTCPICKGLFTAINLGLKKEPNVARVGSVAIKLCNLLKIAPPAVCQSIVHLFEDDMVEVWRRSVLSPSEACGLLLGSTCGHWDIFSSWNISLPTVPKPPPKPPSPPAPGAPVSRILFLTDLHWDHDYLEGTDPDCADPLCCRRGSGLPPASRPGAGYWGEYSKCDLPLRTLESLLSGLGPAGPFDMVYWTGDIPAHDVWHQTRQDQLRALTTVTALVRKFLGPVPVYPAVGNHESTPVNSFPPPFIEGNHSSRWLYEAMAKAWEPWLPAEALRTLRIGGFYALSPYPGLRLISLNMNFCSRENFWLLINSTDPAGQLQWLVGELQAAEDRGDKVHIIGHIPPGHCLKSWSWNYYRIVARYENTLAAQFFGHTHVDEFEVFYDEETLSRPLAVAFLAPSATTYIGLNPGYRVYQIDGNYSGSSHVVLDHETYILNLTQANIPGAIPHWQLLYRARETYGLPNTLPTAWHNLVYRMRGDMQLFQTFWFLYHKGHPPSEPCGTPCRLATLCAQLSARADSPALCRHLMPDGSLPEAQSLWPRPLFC
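HMU-PC0 cleavage (9 uM final) by human placental ASM, 60 min at 37 °C following 10 min compound exposure at RT; stopped at pH 10, fluorescence Ex 386/Em 447 nm.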
HepG2 tox: counter-screen for TGF-b inhibitors: cytotoxicity in HepG2 cells | HepG2 CAGA-GFP viability, ATP luminescence, 18 h | Potency, µM (highest dose often 46.1 µM), for inactives: top-dose activity change, negative = cytotoxicity, hits mostly cytotoxic | 0.76% of 410,000 active; note: potency is the fitted concentration of half-maximal effect
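HepG2 CAGA-GFP cells (1000/well, DMEM with 1% FBS) received compound, then TGF-beta at 500 pg/mL final, and were incubated 18 hours at 37 degrees C. Viability was read by CellTiter-Glo luminescence. Media-only wells were set as complete cell-killing and DMSO as no toxicity.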
TGFb inhibitor: TGF-b pathway inhibition | HepG2 CAGA-GFP TGF-b/SMAD3 reporter, GFP fluorescence, 18 h; TGF-beta stimulated, 500 pg/mL final | Potency, µM (series often up to 46.1 µM), for the others: at the top dose activity, negative = inhibition, hits mostly inhibitors | 1.2% of 410,000 active | AID 588855; note: potency is the fitted concentration of half-maximal effect; % is set by controls: 0 for no effect and ±100 for the full control effect; nearly all actives have a fitted effect of over 65% in size
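HEPG2 CAGA-GFP, 1000 cells/well; 2 h settle, 37 C; cpd via pin tool; TGF-b 500 pg/mL final; 18 h, 37 C; GFP imaging ex488/em500-530; %Activity normalised to -TGF-b and +DMSO controls; CRC fit, curve class.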
* = called active by the depositor; u = inconclusive; x = no result shown; [ ] = dose if it differs, or a comment. Unless noted, calls come from the whole dose curve; as a rule, active = well fitted curve in the direction sought with a large enough effect; inconclusive = small, poorly fitted or top-dose-only effect, or another doubt; inactive = no such curve, though single readings can be large; an effect the other way counts as inactive or inconclusive.

SMILES	TDP1 cell CPT	DT40 TDP1 no CPT	IL-1B inflam inh	S-ASM inh	HepG2 tox	TGFb inhibitor
COCCCNC(=O)C[C@H]1C[C@H](C(=O)N2CCCCC2)[C@@]2(C)c3[nH]c4cc(-c5ccco5)ccc4c3CCN2C1=O	16.4µM*	u	-12.0	-0.1%	-22.2%	u
S=C(c1ccc(N2CCOCC2)cc1)N1CCOCC1	u	-21.6%	-7.2	4.5%	4.7%	0.9%
CCOc1ccccc1CNS(=O)(=O)c1ccc2c(c1)CCCN2C(C)=O	u	u	x	x	-3.1%	-28.5%
CCCCCCn1c(=O)n2n(c1=O)[C@@H]1CN(S(=O)(=O)c3ccc(C)cc3)C[C@]1(O)[C@@H](OC(=O)NCc1ccco1)C2	u	23.1µM*	u	x	-29.4%	u
O=C(c1ccc(Cl)c(Cl)c1)N1CCC(=O)N([C@H](COCc2ccc(Cl)cc2)Cc2ccccc2)CC1	u	23.1µM*	-67.3*	x	x	x
C=C1[C@@H](O)[C@H](CC(C)C)N(Cc2ccccc2Br)S1(=O)=O	5.01µM*	18.4µM*	u	0.3%	10µM*	8.91µM*
COc1ccc(-c2n(CC(=O)OC3CC(C)CCC3C(C)C)c3ccccc3[n+]2C)cc1 (stereo not given)	0.461µM*	0.411µM*	-200.7*	-2.5%	11.2µM*	5.01µM*
O=S(=O)(c1ccc(NC(=S)N2CCOCC2)cc1)N1CCCCC1	-28.7%	14.6µM*	31.0	x	-5.8%	7.9%
COc1ccc(CCNC(=O)CSc2c[nH]c3ccccc23)cc1OC	u	u	2.3	3.2%	-8.5%	-0.1%
COc1ccc(N(C(=O)Cn2cnc3ccccc32)C(C(=O)NC2CCCCC2)c2ccccc2)cc1 (stereo not given)	14.6µM*	u	-74.7*	-2.8%	-6.5%	u
Cn1c(Cn2nnc3ccccc32)nnc1SCC(N)=O	-16.1%	-11.5%	23.8	-2.4%	-2.4%	10.7%
Cc1cccc(NC(=O)C2CCCN(S(=O)(=O)c3ccc4c(c3)CCCC(=O)N4)C2)c1 (stereo not given)	x	x	x	x	-24.8%	-5.6%
Cc1cc(C)n(-c2nc3cc(Cl)ccc3nc2Nc2ccc(C)c(F)c2)n1	-3.9%	18.7%	x	x	-2.0%	-0.8%
Cc1cc(C)cc(NC(=O)N2CCN(C(=O)c3nsc4ccccc34)CC2)c1	u	u	x	x	-3.0%	-21.3%
COc1cccc(/C=N/NC(=O)CCCC(=O)Nc2ccc(Br)cc2)c1	20.6µM*	20.6µM*	4.4	-0.8%	2.0%	0.0%
CC(CCc1ccccc1)NC(=O)CSc1n[nH]c(-c2ccc(F)cc2)n1 (stereo not given)	u	23.1µM*	x	x	-19.9%	11.2µM*
CC1(C)CC(N2CCN(c3ccccc3)CC2)=CC(=[N+]2CCCC2)C1	0.184µM*	0.231µM*	-101.6*	6.0%	-3.4%	-19.8%
C=CCN(C(=O)CSc1nc2ccsc2c(=O)n1Cc1ccc(C(=O)O)cc1)c1ccccc1	1.9%	-0.8%	62.9	x	-3.0%	-11.1%
COc1ccc(NC(=O)C2CCN(C(=O)[C@@H]3Cc4ccccc4CN3)CC2)cc1	-1.7%	2.2%	47.6	0.6%	-0.1%	1.1%
Cc1ccnc(NC(c2ccccn2)c2c(C)[nH]c3ccccc23)c1 (stereo not given)	u	u	-106.2*	-0.8%	-33.7%	u
CCc1ccc(CNC(=O)c2ccc(Cn3c(=O)c4cccn4c4cccnc43)cc2)cc1	u	0.461µM*	x	x	-1.3%	-8.7%
COc1cc(CNC(=O)c2cc(-c3ccc(OC)cc3C)n[nH]2)cc(OC)c1	u	-11.1%	-22.3	x	-23.8%	-16.9%
CN1C(=O)[C@H]2[C@@H](C3CC3)N3C(=O)CN(CC4CC4)C(=O)[C@@]3(C)[C@H]2C1=O	1.6%	-4.5%	10.4	9.1%	2.9%	-11.7%
COC(=O)CN1C(=O)N/C(=C/c2ccccc2OC)C1=O	6.9%	10.1%	0.0	27.5%	-3.2%	2.1%
C=CCNc1nc2cc(-c3ccccc3OC)sc2c(=O)n1C	u	u	13.0	x	-7.8%	4.0%
SMILES	TDP1 cell CPT	DT40 TDP1 no CPT	IL-1B inflam inh	S-ASM inh	HepG2 tox	TGFb inhibitor
Cc1ccccc1OCC(=O)N/N=C/c1ccc(Sc2nc3ccccc3s2)o1	u	16.4µM*	-23.6	-17.4%	-18.4%	-1.7%
CCN1CCN(c2cc(C)c3cc(NC(=O)c4cccs4)ccc3n2)CC1	u	u	u	25.1%	-26.8%	1.5%
C[C@@H]1CN([C@@H](C)CO)C(=O)c2cc(NC(=O)Nc3ccccc3)ccc2O[C@@H](C)CCCCO[C@H]1CN(C)C(=O)Nc1ccc(C(F)(F)F)cc1	u	u	u	x	-0.2%	-7.5%
COc1ccc(C(C(=O)Nc2ccc(C(C)C)cc2)N(C)C(=O)Cc2cccs2)cc1 (stereo not given)	u	u	x	x	-10.1%	-50.5%
O=C(COc1ccc(Br)cc1CO)N1CCCc2ccccc21	-5.5%	25.9µM*	-10.9	-0.7%	-15.7%	8.4%
Cc1cccc(NC(=O)C(=O)NCCc2csc(-c3ccc(F)cc3)n2)c1C	u	u	x	x	-6.3%	5.5%
CCCCCCC(C)NC(=S)Nc1cc(S(=O)(=O)N(C)C)ccc1C (stereo not given)	u	23.1µM*	-2.4	x	-32.8%	u
CSC(=Nc1ccccc1)N=C(SCc1ccccc1)N(C)C	1.16µM*	1.3µM*	-104.0*	2.7%	7.08µM*	5.62µM*
CCOC(=O)c1c(NC(=O)C(C)Sc2cn(CCNC(=O)c3ccc(OCC)cc3)c3ccccc23)sc2c1CCC2 (stereo not given)	u	u	x	x	-19.9%	-1.4%
CC1=NNC(=O)C1CC(=O)N/N=C(\C)c1cccs1 (stereo not given)	-3.7%	u	19.1	2.0%	-13.9%	-14.0%
O=C(COC(=O)c1cnccn1)NCc1ccccc1Cl	-1.0%	-3.2%	u	x	-7.9%	3.8%
C/C(=N\Nc1cc(N2CCOCC2)ncn1)c1ccc(O)cc1	8.2µM*	u	-95.1*	0.0%	-9.9%	-5.8%
COc1cccc(Nc2ncc3nc(-c4cc(F)cc(F)c4)c(=O)n(CCC#N)c3n2)c1	11.6µM*	16.4µM*	x	x	x	x
CCOc1ccc(NC(=O)CC2Nc3ccccc3NC2=O)cc1 (stereo not given)	-4.6%	6.5%	-7.6	-1.3%	4.7%	3.2%
CCC(=O)N1N=C(c2ccc(NS(=O)(=O)CC)cc2)CC1c1ccc(C)cc1 (stereo not given)	u	u	3.7	141.4%	-13.4%	6.2%
O=C(Nc1nc(-c2ccco2)c(-c2ccco2)s1)C1CCC1	14.6µM*	18.4µM*	u	-0.9%	-22.5%	3.6%
